The supplement of paper PMC10477191
± gives the standard deviation of the averaged measurements.

Each compound was assayed on Drosophila ezoana antennal basiconic sensillum ab6 (assay: odor-evoked OSN spike response (post minus pre-stimulus); higher = stronger neuronal excitation). Settings: odor dilution: 10^-4.
Procedure: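 Single sensillum recordings from antennal basiconic sensilla of D. ezoana. A 500 ms pulse of odorant (10^-4 in mineral oil or DMSO) was delivered; the response is the change in action potential frequency between the 1 s pre- and post-stimulus windows (spikes/s).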

| Compound | odor-evoked OSN spike response [spikes/s] |
| --- | --- |
| CCOC(=O)c1ccccc1 [ethyl benzoate] | 66.1 ± 26 |
| CCCCCCO [1-hexanol] | 77.5 ± 29 |
| CCOC(C)=O [Ethyl acetate] | 55.2 ± 25 |
| CCCC(=O)OCC [ethyl butanoate] | 52.1 ± 29 |
| CCCCCC(C)=O [2-heptanone] | 60.9 ± 21 |
| Oc1ccccc1 [phenol] | 73 ± 38 |
| CC(=O)CCC=C(C)C [6-methyl-5-hepten-2-one] | 58.1 ± 30 |
| OCCc1ccccc1 [2-phenylethanol] | 53 ± 31 |
| CCCCCC(=O)OCC [ethyl hexanoate] | 52.2 ± 20 |
| CCOC(=O)CC(C)O (stereo not given) [Ethyl-3-hydroxybutyrate] | 93.1 ± 33 |
| CCCCCCCC(C)=O [2-nonanone] | 54.7 ± 22 |
| CCCCC(C)O (stereo not given) [2-hexanol] | 67.3 ± 33 |
| CC(=O)C(C)O (stereo not given) [acetoin] | 69.8 ± 40 |
| COC(=O)c1ccccc1O [Methyl salicylate] | 58.3 ± 32 |
| C=CC(O)CCCCC (stereo not given) [1-octen-3-ol] | 143 ± 47 |
| C/C=C/C(=O)OCC [Ethyl crotonate] | 71.1 ± 37 |
| CCOC(=O)C(C)O (stereo not given) [Ethyl lactate] | 58 ± 18 |
| CCCCCCCC(C)O (stereo not given) [2-nonanol] | 55.7 ± 33 |
| CCCCCOC(C)=O [pentyl acetate] | 67.9 ± 20 |
| COc1ccccc1O [guaiacol] | 123 ± 36 |
